# From PubChem BioAssay (EPA / NIEHS)
# Results filed as inconclusive are left out. More than one record can exist for a structure, and the calls need not agree. Active and inactive are the calls of the source. The calls were made as follows: active = hit-call score of the fitted dose curve at least 0.9, where 1 is the maximum; inconclusive = response in the unintended direction; inactive = score below 0.9.
# Experiment: IUF_NPC1_cytotoxicity_72hr: Cytotoxicity Assessment at 72 hours in the Leibniz Research Institute for Environmental Medicine (IUF) Neural Progenitor Cell Proliferation Assay (NPC1) (AID 2284332);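 also: rising LDH signal means more cytotoxicity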
# Description: IUF_NPC1 is a cell-based, multiplexed assay that uses hNPC, a human primary neural progenitor cells, with measurements taken at 72 hours after chemical dosing in a 96-well plate. Human neural progenitor cells (hNPC) are generated from human fetal brain cortex at gestational week (GW) 16-19. Grown in suspension culture and under proliferative conditions (proliferation media and growth factors), these cells represent neural progenitor cell proliferation. In the NPC1 assay, hNPC's are exposed to the test compound for 72h. Cell proliferation is assessed as an increase in sphere area using automated phase contrast imaging and as incorporation of Bromodeoxyuridine (BrdU) during DNA synthesis using a luminescence-based cell proliferation ELISA. In parallel, the cell viability is assessed using an alamar blue viability assay and the cytotoxicity using a lactate dehydrogenase dependent membrane integrity assay.IUF_NPC1_cytotoxicity_72hr is one of 4 assay components measured from the IUF_NPC1 assay. It is designed to measure cytotoxicity at 72 hrs due to loss of membrane integrity. LDH measurements are performed from medium supernatants of each well and are based on the reduction of resazurin to resorufin measured as fluorescence signal (relative fluorescence unit) in a multiplate reader. Data from the IUF_NPC1_cytotoxicity_72hr component was analyzed at the endpoint IUF_NPC1_cytotoxicity_72hr in the positive analysis fitting direction relative to the dynamic range and baseline of activity. Using a type of viability reporter, gain-of-signal activity can be used to understand cytotoxicity effects.
# After the cell expansion period, the cells are cultured for up to four weeks in which they are passaged every week. Between one to three days after passaging, depending on the size chosen for passaging, spheres at a size of 0.3 mm are used in the assay. For the assessment of neural progenitor cell proliferation, the spheres are plated in poly-Hema coated 96-well U-bottom plates filled with proliferation medium containing growth factors (EGF and FGF). One 0.25 - 0.35 mm big sphere is plated in the middle of each well. Within 3 days NPCs proliferate and grow in size. Cultivation during the test method is performed at 37C and 5% CO2 at a pH of 7.2-7.6. As a positive control, spheres are cultivated in the absence of growth factors (EGF and FGF), which dramatically reduces proliferation. Exposure starts on the plating day (day 0) and is continued over three days, without chemical renewal, until the experiment is terminated. The assay is terminated by the assessment of cell viability, cytotoxicity, and proliferation by BrdU. All endpoints are generated from the same experimental run and from each well/sphere in the 96-well plate.
SMILES,outcome,AC50
O=S(=O)(O)C(F)(F)C(F)(F)C(F)(F)C(F)(F)C(F)(F)C(F)(F)C(F)(F)C(F)(F)F,inactive,3.31 µM (active)
CC(C)N(C(=O)COc1nnc(C(F)(F)F)s1)c1ccc(F)cc1,inactive,–
O=S1OCC2C(CO1)C1(Cl)C(Cl)=C(Cl)C2(Cl)C1(Cl)Cl (centres undefined),inactive,–
CNC(=O)CSP(=S)(OC)OC,inactive,–
CCC(C)(C)C(=O)OC1=C(c2ccc(Cl)cc2Cl)C(=O)OC12CCCCC2,inactive,–
O=[N+]([O-])/N=C1\NCCN1Cc1ccc(Cl)nc1,inactive,–
CC[C@H](C)[C@H]1O[C@]2(C=C[C@@H]1C)C[C@@H]1C[C@@H](C/C=C(\C)[C@@H](O[C@H]3C[C@H](OC)[C@@H](O[C@H]4C[C@H](OC)[C@@H](O)[C@H](C)O4)[C@H](C)O3)[C@@H](C)/C=C/C=C3\CO[C@@H]4[C@H](O)C(C)=C[C@@H](C(=O)O1)[C@]34O)O2 (tested in a mixture with another compound),inactive,–
COP(=S)(OC)Oc1ccc([N+](=O)[O-])cc1,inactive,–
COP(=O)(OC)OC=C(Cl)Cl,inactive,–
O=C(O)COc1ccc(Cl)cc1Cl,inactive,–
CC1(c2ccc(Oc3ccccc3)cc2)OC(=O)N(Nc2ccccc2)C1=O (centres undefined),inactive,–
O=C(O)C(F)(F)C(F)(F)C(F)(F)C(F)(F)C(F)(F)C(F)(F)C(F)(F)F,inactive,–
CC1(C)C(C=C(Cl)Cl)C1C(=O)OC(C#N)c1ccc(F)c(Oc2ccccc2)c1 (centres undefined),inactive,–
